PAFAH1B3 inh: blocks human PAF acetylhydrolase 1B catalytic subunit 3. Q15102. recombinant PAFAH1B3, FP-rhodamine probe, fluorescence polarization. inhibition, % at 3.39 µM. 340,000 tested, 0.28% active. AID 492972;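 active = inhibition above the screen-wide average of all tested compounds plus 3 SD, cut at about 25% in these data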;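 also: 0% = enzyme with DMSO only and 100% = wells lacking PAFAH1B3 protein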
PAFAH2 FP inh: PAFAH2 (human) inhibition | Q99487 | recombinant PAFAH2, FP-rhodamine activity probe, fluorescence polarization | inhibition, % at 3.39 µM | 340,000 tested, 0.99% active | AID 492956;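 active = inhibition above the mean over all tested compounds plus 3 SD, cut at about 30% in these data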;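 also: inhibitors block probe labeling of enzyme so polarization drops; 0% = enzyme with DMSO and 100% = wells lacking PAFAH2 protein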
pPAFAH inh: inhibitors of human plasma PAF acetylhydrolase (pPAFAH). recombinant pPAFAH, FP-rhodamine probe fluorescence polarization. inhibition, % at 3.39 µM. 330,000 tested, 1.5% active. AID 463082;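 active = inhibition above the mean inhibition across the screen plus 3 SD, cut at about 25% in these data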;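 also: inhibitors block binding of the rhodamine activity-based probe so polarization drops; 0% = enzyme with DMSO and 100% = wells lacking pPAFAH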
LYPLA1 counter: LYPLA1 (human) inhibition in PME1 counter-screen. O75608. recombinant LYPLA1, FP-Rh probe fluorescence polarization. inhibition, % at 5.9 µM. 320,000 tested, 0.16% active. AID 2174;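 active = inhibition above the mean of all tested compounds plus 3 SD, set per campaign, cut at about 14% in these data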;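 also: inhibitors block serine hydrolase probe labeling of LYPLA1 so polarization falls; 0% = enzyme with DMSO and 100% = wells lacking LYPLA1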
Target sequence (O75608 whole entry, looked up): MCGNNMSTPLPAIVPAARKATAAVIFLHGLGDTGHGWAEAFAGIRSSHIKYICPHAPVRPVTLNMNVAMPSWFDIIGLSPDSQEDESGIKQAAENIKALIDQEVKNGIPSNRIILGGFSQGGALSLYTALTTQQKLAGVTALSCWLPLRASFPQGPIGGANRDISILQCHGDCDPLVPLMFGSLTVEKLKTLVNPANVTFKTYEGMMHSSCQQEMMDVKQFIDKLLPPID
LYPLA2 counter: blocks human lysophospholipase 2, a PME1 counter-screen; O95372; recombinant LYPLA2, FP-Rh probe fluorescence polarization; inhibition, % at 5.9 µM; 320,000 tested, 0.38% active; AID 2177;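 active = inhibition above the screen-wide mean plus 3 SD, limit set per campaign, cut at about 26% in these data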;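 also: 0% = LYPLA2 with DMSO and 100% = wells lacking LYPLA2 enzyme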
Target sequence (O95372 whole entry, looked up): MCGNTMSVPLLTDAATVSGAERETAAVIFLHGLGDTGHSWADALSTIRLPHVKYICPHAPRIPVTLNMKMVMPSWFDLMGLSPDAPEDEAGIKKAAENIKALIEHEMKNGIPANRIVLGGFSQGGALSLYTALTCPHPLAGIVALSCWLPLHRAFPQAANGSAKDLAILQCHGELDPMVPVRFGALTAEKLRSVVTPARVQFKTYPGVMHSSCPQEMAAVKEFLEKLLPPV
PAFAH1B2 inh: PAFAH1B2 (human) inhibition | inhibition, % at 3.39 µM | 340,000 tested, 1.2% active | recombinant PAFAH1B2, FP-rhodamine activity probe, fluorescence polarization;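 active = inhibition above the mean of all tested compounds plus 3 SD, cut at about 24% in these data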;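 also: 0% = enzyme with DMSO and 100% = wells lacking PAFAH1B2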
Target sequence (P68402 whole entry, looked up): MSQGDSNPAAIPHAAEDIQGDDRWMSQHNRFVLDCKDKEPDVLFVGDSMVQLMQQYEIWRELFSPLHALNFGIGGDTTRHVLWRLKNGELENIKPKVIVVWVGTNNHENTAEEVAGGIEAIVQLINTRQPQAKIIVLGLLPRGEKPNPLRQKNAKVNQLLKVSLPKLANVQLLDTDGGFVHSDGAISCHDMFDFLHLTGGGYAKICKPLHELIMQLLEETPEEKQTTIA
* = called active by the depositor; · = not tested or not shown. In the library only some 2.9% were active in any assay of this set; here they are far more common.

SMILES | PAFAH1B3 inh | PAFAH2 FP inh | pPAFAH inh | LYPLA1 counter | LYPLA2 counter | PAFAH1B2 inh
Cc1cccc(C(=O)OCC(=O)NC2CCCCCCC2)c1 | 6.0 | 91.5* | 29.4* | 0.2 | 3.9 | 7.7
O=C(c1ccc(=O)oc1)N1CCCc2ccccc21 | 9.7 | 39.9* | 25.4* | 3.7 | -3.2 | 12.3
COCCn1c(=O)[nH]c2cc(C(=O)N3CCN(c4ccccc4)CC3)ccc2c1=O | -1.2 | 11.0 | 1.3 | 3.6 | 7.1 | 1.0
CCOC(=O)c1ccsc1NC(=O)c1ccco1 | 12.5 | -7.3 | -1.9 | -2.6 | -5.8 | -1.1
CCOC(=O)C1(Cc2ccccc2)CCN(Cc2cnc(N3CCOCC3)s2)CC1 | 10.0 | 6.9 | -3.5 | -2.6 | -8.0 | 11.0
O=C(COC(=O)/C=C/c1ccccc1[N+](=O)[O-])NC1CCS(=O)(=O)C1 (stereo unspecified) | 1.4 | 5.4 | 9.4 | -1.5 | 3.4 | -0.5
COc1ccc(NC(=O)Nc2ccc3c(c2)C(=O)N([C@H](C)CO)C[C@H](C)[C@@H](CN(C)S(=O)(=O)c2cccs2)O3)cc1 | 11.9 | -9.5 | 13.2 | · | · | 3.9
CC1(C)CC2CC(C)(CN2S(=O)(=O)c2cccc(N)c2)C1 (stereo unspecified) | 5.7 | -4.4 | -2.7 | 1.8 | 2.0 | 24.2*
O=C(NNC(=O)c1csc(N2CCOCC2)n1)c1ccc(=O)[nH]c1 | 2.6 | 4.4 | 0.7 | 1.0 | 1.6 | 3.6
N#C/C(=N\Nc1ccc(S(=O)(=O)N2CCc3ccccc32)cc1)C(N)=S | 13.6 | 24.2 | 24.4 | -9.9 | -11.4 | 26.1*
CC(Sc1n[nH]c(N)n1)C(=O)C12CC3CC(CC(C3)C1)C2 (stereo unspecified) | 3.1 | 8.4 | -3.7 | 1.0 | 4.7 | 27.1*
COc1cccc(C(=O)CSc2nc3cccnc3n2C)c1 | 2.7 | -10.8 | 0.8 | -1.9 | -2.0 | 5.9
Cc1cnc(C(=O)OC(C)C(=O)Nc2cccc3ccccc23)cn1 (stereo unspecified) | 5.3 | 4.3 | -4.4 | 1.4 | 7.1 | 3.5
Cc1ccc(S(=O)(=O)N2CCC(=O)N(C(COCc3ccc(Cl)cc3)Cc3ccccc3)CC2)cc1 (stereo unspecified) | 9.2 | 6.5 | 8.5 | -1.2 | -3.2 | 24.5*
O=C(Cc1c(F)cccc1Cl)Nc1cccc(S(=O)(=O)NC2=NCCCCC2)c1 | 5.9 | -5.9 | 13.1 | 2.4 | 1.6 | -0.8
CCN(CC)S(=O)(=O)c1ccc(N/N=C/c2ccccc2OCC(=O)O)c([N+](=O)[O-])c1 | 3.0 | 9.1 | 30.2* | 2.3 | 6.2 | 8.6
c1ccc(C2[C@H]3CN(CC4CCCCC4)[C@H](c4ccccc4)C34CC2(c2ccccc2)C4)cc1 (stereo partly specified) | 5.0 | -6.6 | -1.2 | 0.1 | 1.3 | 0.4
Cc1ccc(CSCCNS(=O)(=O)c2ccc([N+](=O)[O-])cc2)cc1 | -4.6 | 2.8 | 6.9 | -6.2 | 4.6 | 25.0*
Cc1ccc(C)c(S(=O)(=O)Nc2cc(SCC(=O)O)c(O)c3ccccc23)c1 | 51.0* | 34.1* | 12.4 | 3.6 | 35.0* | 72.3*
O=C(Cc1c(C(=O)O)[nH]c2ccccc12)NCCN1CCN(c2cccc(Cl)c2)CC1 | 9.3 | 0.6 | 4.5 | -4.0 | 2.1 | 24.8*
Cn1ncn2c(=O)c3c(nc12)-c1ccccc1CC31CCCC1 | 3.2 | -8.2 | 4.5 | -0.6 | 7.2 | 6.4
CCOC(=O)CN1C(=O)C(C)(C)Oc2ccc(C(=O)Nc3ccccc3)cc21 | 8.3 | -0.9 | -1.8 | -1.2 | 8.2 | 10.1
O=C1COc2ccc(S(=O)(=O)NCc3ccccc3)cc2N1 | 9.2 | 6.8 | 1.8 | 3.9 | 2.2 | 3.7
CC1CCN(C(=S)Nc2ccc3nc4n(c(=O)c3c2)CCCCC4)CC1 | 6.0 | -6.3 | 6.5 | 0.6 | 4.5 | 24.3*
COc1ccccc1Nc1nc(-c2sc(N)nc2C)cs1 | 16.1 | 13.2 | 26.5* | -2.0 | -0.3 | 6.9
SMILES | PAFAH1B3 inh | PAFAH2 FP inh | pPAFAH inh | LYPLA1 counter | LYPLA2 counter | PAFAH1B2 inh
O=C1/C(=C\c2ccco2)SC(=S)N1Cc1ccccc1 | 9.6 | 17.0 | 25.4* | -0.8 | -6.4 | -7.0
CCN1C(=O)[C@H]2[C@@H](c3ccc(-c4cccc(Cl)c4)cc3)N[C@@](C)(C(=O)OC)[C@H]2C1=O | 0.0 | -10.3 | 33.9* | -4.4 | -2.0 | -1.7
CC(O)[C@H]1CNC(=O)C(=O)N1CCC12CC3CC(CC(C3)C1)C2 (stereo partly specified) | 10.5 | 13.3 | 0.0 | 0.6 | 1.0 | 24.8*
Cc1ccc(C(=O)CSc2nn3c(=O)c(C(C)(C)C)nnc3s2)cc1 | 15.1 | 2.4 | 0.5 | 4.6 | -4.7 | 7.3
Cc1ccc(CC(NC(=O)C2CCCCC2)C(=O)O)cc1 (stereo unspecified) | 3.3 | 0.9 | 3.7 | · | · | 13.3
Cc1cc(C(=O)COC(=O)c2ccc(N)c([N+](=O)[O-])c2)c(C)n1Cc1ccc2c(c1)OCO2 | -4.1 | 9.9 | 2.5 | 0.2 | 3.2 | -0.4
Cc1ccc(SC(CC(=O)c2ccc(F)cc2)C(=O)O)cc1 (stereo unspecified) | 11.4 | 6.8 | 1.2 | 1.9 | 1.6 | 7.5
COc1cc(CNCCc2ccccc2)ccc1OCc1ccc(Cl)nc1 | 4.7 | 0.2 | -3.0 | 4.0 | 21.2 | 3.8
CC(=O)c1ccc(N2CCN(c3ccc(C(N)=O)cc3[N+](=O)[O-])CC2)cc1 | 8.0 | -2.9 | 4.3 | 10.1 | 23.0 | 4.7
Brc1ccc(CSc2nccn2-c2ccccc2)cc1 | 5.1 | 13.1 | 0.4 | 2.0 | 7.5 | 24.2*
CCOc1ccc(CCNC(=O)COC(=O)COc2ccc(Cl)cc2)cc1OCC | 7.2 | -4.0 | 26.5* | -5.1 | -0.1 | 4.1
CC(NC(=O)CN(C)S(=O)(=O)c1cccc2nsnc12)c1ccccc1 (stereo unspecified) | 2.7 | 0.9 | 1.9 | 4.6 | 6.2 | 30.8*
CCOc1ccc(NC(=O)C(C)N2C(=O)c3ccccc3S2(=O)=O)cc1 (stereo unspecified) | 6.5 | 6.8 | -0.9 | -2.3 | 0.5 | 3.2
O=C(O)c1cc(-c2cccc(Cl)c2)nc2nc(N3CCCCC3)sc12 | 27.3* | 11.8 | -0.1 | -0.9 | -1.7 | 81.9*
COC(=O)c1sccc1NC(=O)c1cc(OC)cc(OC)c1 | 3.5 | 6.4 | 2.9 | 0.7 | -1.2 | -2.6
CC(C)OC(=O)NC(c1ccccc1)C(Cl)(Cl)Cl (stereo unspecified) | 1.6 | 12.7 | 3.4 | -6.8 | 2.2 | 24.4*
COc1ccc(OC)c(/C=C2\Oc3cc(OCC(=O)N4CCC(C(=O)O)CC4)ccc3C2=O)c1 | 10.3 | 6.5 | 22.0 | 11.2 | 2.8 | -4.5
COc1ccc2nc3oc(C(=O)N4CCC(C(N)=O)CC4)cc3cc2c1 | 17.5 | 4.6 | 31.1* | -3.9 | 5.2 | -1.2
COc1ccc(C)cc1NC(=O)C1CCC(CNc2c(N3CCOCC3)c(=O)c2=O)CC1 (stereo unspecified) | 3.2 | 5.4 | 6.4 | 1.0 | -1.9 | 2.6
Cc1cc(C)cc(NC(=O)COC(=O)CCC2CCCC2)c1 | 1.3 | 13.7 | 22.4 | -1.0 | -0.5 | -1.6
Cc1ccc(C)c(NC(=O)COC(=O)Cc2ccsc2)c1 | -9.0 | 4.8 | 24.9* | -1.1 | 3.0 | 6.9

High-throughput results from PubChem BioAssay.
